Assay outcomes: PubChem, National Center for Advancing Translational Sciences (NCATS)
HCV inh: blocks hepatitis C virus. AID 651820. Potency, µM (highest dose often 41.8 µM), actives largely listed as inhibitors. 340,000 tested, 3.4% active. Huh7.5.1 HCVcc-Cre infection, luciferase reporter, 44 h; active = well fitted inhibition curve with a large enough effect; inconclusive = small, poorly fitted or top-dose-only effect, or another doubt; inactive = no such curve, though single readings can be large or run the other way
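HCVcc-Cre virus at an moi near 0.5 was added right after compound to cells cultured 4 h from seeding (1,000 cells/well). Luciferase activity was determined 44 h later, 15 min after substrate addition at RT.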
HCMV antiviral: blocks human cytomegalovirus replication; HFF cells, HCMV-luciferase reporter, 72 h; stronger effect = lower value; activity change, negative = inhibition, % at 57.5 µM; 410,000 tested, 4.5% active; in the data active = activity change below about -60%; inconclusive = no clear call, values can overlap the other calls; inactive = above about -39%
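Luciferase read-out from HCMV-luciferase-infected HFFs (MOI 1 PFU/cell) 72 h post infection at 37C; compounds added after 16 h cell attachment; activity normalized between buffer-only basal and Salinomycin (10uM) inhibitor controls.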
LASV entry inh: inhibitors of Lassa virus binding or cell entry; Lassa virus pseudotype entry inhibition, cell reporter; Potency, µM (top dose mostly 37.9 µM), hits mostly inhibitors; 300,000 tested, 1.2% active; calls by dose curve; tested in HEK293 cells; also: nearly all actives have a fitted effect of over 50% in size
FMDV inh: antivirals against foot and mouth disease virus | FMDV antiviral cell-based qHTS | 410,000 tested, 1.2% active | Potency, µM (doses to about 57.9 µM), usual class: inhibitors; calls by dose curve; tested in HEK293T cells; also: read-out not given here; nearly all actives have a fitted effect of over 45% in size
Marburg entry inh: inhibitors of Marburg virus binding or cell entry; Marburg virus pseudotyped entry inhibition, cell reporter; Potency, µM (doses to about 37.8 µM), usual class: inhibitors; 300,000 tested, 1.8% active; AID 540276; calls by dose curve; tested in HEK293 cells
SARS PLpro yeast: blocks SARS-CoV papain-like protease in a yeast assay | S. cerevisiae expressing SARS-CoV PLpro, growth rescue | Potency, µM (doses to about 32.9 µM), most hits filed as activators | 330,000 tested, 0.19% active | AID 485353; calls by dose curve; also: nearly all actives have a fitted effect of over 55% in size
Numbers stand for hits; n = inactive; u = inconclusive; x = not tested or not shown; ! = not confirmed by another sample. A selection: hits, their analogues and other compounds. The true share with any hit is near 8%.

SMILES | HCV inh | HCMV antiviral | LASV entry inh | FMDV inh | Marburg entry inh | SARS PLpro yeast
COc1cccc(Nc2sc(C(=O)c3ccc(F)cc3)c(N)c2C(=O)NCc2ccc(Cl)cc2)c1 | x | n | n | n | x | x
CCOc1cc(C(=O)NN=C2CCCC2)cc(OCC)c1OCC | n | -76 | x | n | x | n
COc1ccc(C(=O)OC(C(=O)c2ccccc2)c2ccccc2)cc1 (stereo not given) | n | n | n | n | n | n
Nc1ccc(C(=O)OCc2nc3cc4ccccc4cc3[nH]2)cc1 | n | -93 | 2.6µM | n | 1.6µM | n
CCN(CC)CCCNc1cc(C)nc2cc(-c3cccs3)nn12 | u | n | n | n | 18µM | n
O=[N+]([O-])c1cc(Cl)c2cccnc2c1O | n | -74 | n | n | u | n
O=c1c2c3c(sc2nc(NCCOCCO)n1Cc1ccco1)CCCCC3 | n | n | x | n | x | n
CCOc1ccccc1C(=O)Nc1ccc2nc3n(c(=O)c2c1)CCCCC3 | u | u | x | n | x | n
CCNC(=O)O/N=C(\C)c1sc(-c2ccc(Cl)cc2)nc1C | 10µM | n | n | n | u | n
CCOC(=O)N1CCc2c(sc(NCc3cc(OC)c(OC)cc3OC)c2C(=O)Nc2ccc(OCC)cc2)C1 | x | n | n | n | x | x
COc1ccc(C(=O)C2CCCN(Cc3cnc(C)s3)C2)c(OC)c1 (stereo not given) | u | u | u | u | n | n
CC(=O)C(=Cc1cccc(C#N)c1)C(=O)c1ccccc1 | x | u | x | 13µM | x | x
COc1cc(-c2noc(CCCC(=O)Nc3ccc(C(N)=O)cc3)n2)cc(OC)c1OC | n | n | n | n | n | n
CN(Cc1ccccn1)Cc1nc(Cc2ccccc2Cl)no1 | n | u | u | n | n | n
CCOc1ccccc1Nc1ccc2cc(S(=O)(=O)N3CCCCC3)ccc2n1 | x | n | u | n | x | x
Cc1ccc(-n2c(SCC(=O)NNC(=S)Nc3ccccc3)nc3ccccc3c2=O)cc1 | n | u | n | n | 8.9µM | n
COc1ccc(-c2csc(Nc3ccccn3)n2)cc1OC | 8.91µM | n | u | n | u | n
Cc1ccc(C(=O)NCCSc2c(C)[nH]c3ccccc23)cc1[N+](=O)[O-] | 11µM | n | u | 35µM | n | n
CCOC(=O)N1CCN(c2nc(-c3cccs3)nc3ccccc23)CC1 | u | u | u | n | u | n
COc1ccc(C2C(=O)N(C3CCCCCC3)CC(=O)N2Cc2ccc(C)cc2)cc1 (stereo not given) | x | n | u | n | x | x
O=C1[C@@H]2C=CC=CC2=NC(=S)N1CCN1CCC(=C(c2ccc(F)cc2)c2ccc(F)cc2)CC1 | x | x | x | x | n | x
COc1ccccc1C(=O)OCCc1ccccc1 | n | -100 | n | n | u | x
COc1ccccc1Nc1nc(-c2cccs2)cs1 | u | n | u | n | u | n
CN1Cc2c(N3CCOCC3)nc3sc(C#N)c(N)c3c2CC1(C)C | n | n | u | n | n | n
CCOC(=O)C1CCCN(S(=O)(=O)c2ccccc2)C1 (stereo not given) | n | n | n | n | n | n
SMILES | HCV inh | HCMV antiviral | LASV entry inh | FMDV inh | Marburg entry inh | SARS PLpro yeast
CCOC(=O)N1CCc2c(sc(NCc3cccc(F)c3)c2C(=O)Nc2ccc(OC)cc2OC)C1 | x | -87 | u | n | x | x
COc1ccc(C(=O)NCc2nc(-c3cccc(NC(=O)c4ccc(C)s4)c3)oc2C)cc1 | x | x | x | n | x | x
Nc1cc(S(=O)(=O)Nc2ccccc2Cl)ccc1N1CCCCC1 | 6.31µM | u | x | n | x | n
CC(C)(C)c1ccc(C(=O)N2CCC(c3noc(-c4ccc(S(=O)(=O)N5CCCC5)cc4)n3)CC2)cc1 | x | n | n | n | n | x
CCN(CC)CCOc1ccc(/C(=C(/Cl)c2ccccc2)c2ccccc2)cc1 | 7.94µM | -70.5! | x | u | x | n
OC(COC(c1ccc(Cl)cc1)c1ccc(Cl)cc1)CN1CCN(c2ccccn2)CC1 (stereo not given) | 8.91µM | n | u | u | u | n
CCOC(=O)CS(=O)(=O)c1ccccc1 | n | n | n | n | n | n
O=C(Nc1ccc(Br)c(Cl)c1)C1CC1 | u | -62.2 | n | n | n | n
Cc1ccc(NC(=O)CCCOc2ccccc2)cc1S(=O)(=O)N1CCOCC1 | u | n | x | n | x | n
C=CCN(CC=C)CC(O)CN(c1cc([N+](=O)[O-])ccc1OC)S(=O)(=O)c1ccccc1 (stereo not given) | n | -107.3 | n | n | u | n
COc1ccccc1CCn1cnc(C)c1CC(C)C | x | n | x | n | x | x
O=C(c1ccccc1)c1ccccc1N/C=C/c1nnnn1-c1ccccc1 | 6.3µM | u | 13µM | n | u | n
CC(C)n1ncc2c(C(=O)NCc3cccnc3)cc(C3CC3)nc21 | 7.94µM | n | x | n | x | n
O=C(CSc1ccncc1)NCC1Cc2cccc(-c3cncnc3)c2O1 (stereo not given) | x | x | x | n | x | x
O=[N+]([O-])c1ccc(S(=O)(=O)c2cccc(C(F)(F)F)c2)nc1 | u | x | u | 17.8µM | 11.2µM | x
CC(C)Oc1cccc(C(=O)C2CCCN(Cc3cccn3-c3ccccn3)C2)c1 (stereo not given) | n | -71.0 | 11.2µM | n | u | n
CCOCCCNC(=O)c1ccc2c(=O)n(CCc3ccccc3)c(=O)[nH]c2c1 | x | n | u | n | n | x
Cc1ccc(S(=O)(=O)c2nc(S(C)(=O)=O)sc2N2CCCCC2C)cc1 (stereo not given) | n | -75 | x | n | x | n
CCOC(=O)Cc1ccc(NC(=O)NCc2c(-n3cccc3)sc3c2CCCC3)cc1 | x | n | n | n | n | x
CCNC(=O)c1c(C)oc2ncn(C)c(=O)c12 | x | n | n | n | x | x
COc1ccc(C(=O)Nc2nnc(S(=O)(=O)N3CCCc4ccccc43)s2)cc1 | x | n | n | n | x | x
COCCCNc1ncnc2sc(C(=O)N3CCCCC3)c(C)c12 | x | x | x | n | x | x
COc1ccc2c(c1)OC(C)CN(CCNC(=O)C1CCOC1)C2 (stereo not given) | x | x | x | n | x | x
C=CCn1c(SCC(C)=O)nc2scc(-c3ccco3)c2c1=O | n | n | n | n | n | n
c1ccc(-c2cnc(CSc3ncnc4sccc34)o2)cc1 | 11µM | n | n | n | n | n
O=S(=O)(NCC(c1ccco1)S(=O)(=O)c1ccccc1)c1cc(F)ccc1F (stereo not given) | x | -69 | n | n | x | x
CCN(CC)CCN(C(=O)c1ccc2c(c1)OCCO2)c1nc2cc3c(cc2s1)OCO3 | u | n | n | n | u | n
O=C(NC1CCc2ccccc21)c1cc(COc2ccc(F)cc2Cl)on1 (stereo not given) | n | n | x | n | x | n
